Measured values: PubChem BioAssay AID720511 (Broad Institute, 2013)
Hit rate of the full screen: of about 350,000 compounds, about 1,300 (0.37%) were called active.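 Rule for the calls: active = mean added fluorescence quench of at least 8% versus neutral control, with both replicates also reaching 8%; inconclusive = only one of the mean or replicate conditions met; inactive = mean below 8% and not both replicates reaching 8%.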 The full list was thinned out, with actives kept by preference.

Test: F508del CFTR correction, initial screen, CFBE line, single point (AID 720511);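 note: cells transiently co-express mutant CFTR-F508del with the halide-sensitive YFP; corrector assay measuring rescue of mutant channel to the surface after 24 h compound exposure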
Settings: CFBE cells, YFP halide quenching, at 7.58 µM, hits give high values, % fluorescence drop versus neutral controls, stimulated with forskolin plus potentiator P3

SMILES	activity (quench increase)
COc1cccc(-c2ccc3c(c2)O[C@@H](CN(C)Cc2ccncc2)[C@H](C)CN([C@H](C)CO)S3(=O)=O)c1	3.64% (inactive)
COc1ccccc1-n1ccnc1SCC(=O)NC(C)(C)C	0.912% (inactive)
COCC#Cc1ccc([C@@H]2[C@@H](CO)N3CCCCN(C(=O)NC4CCCC4)C[C@H]23)cc1	-0.841% (inactive)
CN(c1ccc(O)cc1)c1nc(-c2cccnc2)cs1	3.59% (inactive)
C[C@H](NC(=O)C[C@@H]1C[C@@H]2c3cc(NS(=O)(=O)c4ccc(F)cc4)ccc3O[C@@H]2[C@@H](CO)O1)c1ccccc1	0.793% (inactive)
COc1ccc(OC)c(/C(C)=N\NC(=O)c2cc3cc(Cl)ccc3n2C)c1	14.1% (active)
Cc1c(C(=O)NC(C)C2CC3CCC2C3)cccc1[N+](=O)[O-] (centres undefined)	-0.675% (inactive)
Cc1c(CCC(=O)O)c(=O)oc2cc(OCc3ccc(Br)cc3)ccc12	0.947% (inactive)
CO[C@H]1CN(C)C(=O)c2ccc(NS(=O)(=O)c3ccccc3C)cc2OC[C@H](C)NC[C@H]1C	-0.483% (inactive)
COc1ccc(C#Cc2ccc3c(c2)O[C@@H](CN(C)C(=O)Nc2cccc(OC)c2)[C@H](C)CN([C@H](C)CO)S3(=O)=O)cc1	9.4% (active)
CCC(=O)Nc1ccc2c(c1)C(=O)N(C)[C@@H]1CC[C@@H](CC(=O)NCc3ccccc3Cl)O[C@H]1CO2	-0.213% (inactive)
C[C@H](CO)N1C[C@H](C)[C@@H](CN(C)Cc2ccc(Cl)c(Cl)c2)Oc2ccc(NC(=O)Nc3ccc(C(F)(F)F)cc3)cc2CC1=O	12.6% (active)
O=C(C1CCCC1)N1CC(=O)N2[C@H](C1)[C@@H](c1ccc(-c3ccccc3F)cc1)[C@@H]2CO	-2.35% (inactive)
CCOC(=O)C1CSCCS(=O)(=O)N1Cc1ccc(Cl)cc1 (centres undefined)	-1.25% (inactive)
COc1cc(OC)cc(C(=O)N[C@H](C(=O)Nc2nc3ccccc3[nH]2)C(C)C)c1	13.5% (active)
C[C@@H]1CCCCO[C@H](CN(C)C(=O)CCC(F)(F)F)[C@@H](C)CN([C@@H](C)CO)C(=O)c2cc(NC(=O)c3ccncc3)ccc2O1	2% (inactive)
Cc1ccc2[nH]c(=O)c(CC(=O)O)c(-c3ccccc3)c2c1	-4.85% (inactive)
CCC(=O)c1ccc(OCC(=O)OCC(=O)N2CCc3ccccc3C2)cc1	33.2% (active)
COc1cc(OC)cc(C(=O)N[C@H](C(=O)NNC(=O)c2ccc(Br)cc2)C(C)C)c1	-1.77% (inactive)
Cc1cccc(NS(=O)(=O)c2ccc(-c3cnc(C4CC4)o3)cc2)c1	10% (active)
NC(=O)c1ncn([C@@H]2O[C@H](C(=O)O)[C@@H](O)[C@H]2O)n1	2.03% (inactive)
Cc1ccc(S(=O)(=O)N(C)C[C@@H]2Oc3c(NC(=O)Nc4ccc(F)cc4)cccc3C(=O)N([C@H](C)CO)C[C@H]2C)cc1	0.333% (inactive)
CCS(=O)(=O)Nc1ccc2c(c1)C(=O)N(C)[C@H]1CC[C@@H](CC(=O)Nc3ccccc3)O[C@H]1CO2	-3.46% (inactive)
C[C@@H]1CCCCO[C@H](CN(C)C(=O)Nc2ccc3c(c2)OCO3)[C@@H](C)CN([C@@H](C)CO)C(=O)c2cc(NC(=O)CCC(F)(F)F)ccc2O1	2.41% (inactive)
